# A number with no mark means an inactive call. Active and inactive are the calls of the source. Calls come from the whole dose curve; as a rule, active = well fitted curve in the direction sought with a large enough effect in the repeat runs; inconclusive = weak or mixed curves; inactive = flat fitted curve, though single readings scatter.
# Experiment: qHTS assay to test for compound auto fluorescence at 535 nm (green) in HepG2 cell free culture (AID 720686)
# Details: Cell-free medium, green autofluorescence 485/535 nm; series mostly up to 91.3 µM; fluorescence, % of fluorescein control: at the top concentration
# Text: U.S. Tox21 Program National Center for Advancing Translational Sciences [NCATS] NIH Chemical Genomics Center [NCGC] U.S. Environmental Protection Agency [EPA] National Institutes of Environmental Health Sciences [NIEHS] National Toxicology Program [NTP] U.S. Food and Drug Administration [FDA] Tox21 Assay Overview: Compound auto fluorescence often interferes with screening of the compound library against various biological targets and signaling pathways. Some of these compounds may have fluorophoric properties. Such properties may interfere with the assay outputs resulting in false positives and/or negatives. To decrease such complications and ensure the compound activities are relevant in terms of biological response, the Tox21 10K compound library was screened for auto fluorescence. From the fluorophores used as reporter signals in our screening assays, the auto fluorescence equivalencies of compounds against three fluorophores have been evaluated: Triamterene, Fluorescein and Rose Bengal sodium for blue, green and red fluorescence, respectively. The fluorescence intensities were measured using Excitation/Emission wavelengths at 405/460nm, 485/535nm and 540/590nm for blue, green and red labels, respectively. This assay includes the green fluorescence data.
# Tox21 Assay Protocol Summary: 5 uL of culture medium (MEM containing 10% FBS) per well was dispensed into black wall/clear bottom 1536-well plates using a Multidrop Combi Dispenser (ThermoFisher Scientific, Waltham, MA). After 23 nL compound or DMSO vehicle was transferred into assay plate by a pintool work station (Kalypsys, San Diego, CA), fluorescence intensities in the assay plates were measured by an Envision (PerkinElmer, Shelton, CT) plate reader using three labels for measuring blue, green and red fluorescence at […] 460, 535 and 590nm respectively.
# % is set by controls: 0 for no effect and ±100 for the full control effect.
SMILES,"fluorescence, % of fluorescein control",Potency
CCO[Si](CCCCl)(OCC)OCC,-0.104%,
CCN(CC)CCNc1ccc(CNC=O)c2sc3ccc(OC)cc3c(=O)c12,0.0128%,
OCCNCc1ccccc1,0.0316%,
CCCCCCCCCCCC(=O)OC[C@@H](O)[C@H]1OC[C@H](OCCO)[C@H]1OCCO,-0.0692%,
CCCCC,,inactive
ClCCOCCOCCCl,-0.0413%,
NCC(=O)O,-0.0041% [at 46 µM],
CCCCc1nc2cccnc2n1Cc1ccc(-c2ccccc2-c2nnn[nH]2)cc1,-0.013%,
CC(COCCO)OCCO (stereo not given),0.0865%,
O=C(O)CC(=O)C(=O)O,0.0764%,
COc1cc2nc(N(C)CCCNC(=O)C3CCCO3)nc(N)c2cc1OC (stereo not given),-0.0969% [at 18.6 µM],
C[N+]1(C)CCC(OC(=O)C(O)(c2ccccc2)C2CCCC2)C1 (stereo not given),,inactive
CN(C)CCCN1c2ccccc2Sc2ccccc21,0.134% [at 18.6 µM],
CCCCCCCCCc1ccc(OCCOCCO)cc1,,inactive
CN(C)CCN(Cc1ccc(Cl)cc1)c1ccccn1,-0.14% [at 18.6 µM],
CC(=O)c1cccc([N+](=O)[O-])c1,0.0978%,
CCOCC(O)COc1ccc(NC(=O)CC[S+](C)C)cc1 (stereo not given),0.0174% [at 46 µM],
O=C(O)c1ccc(-n2nc(-c3ccccc3O)nc2-c2ccccc2O)cc1,-0.147% [at 46 µM],
CN(C)c1ccc(/C=C/c2ccc([N+](=O)[O-])cc2)cc1,-0.0291% [at 3.72 µM],
CCCn1cnc2c1c(=O)n(CCCCC(C)=O)c(=O)n2C,0.0107% [at 46 µM],

SMILES,"fluorescence, % of fluorescein control",Potency
O=C(O)CNCC(=O)O,-0.0374% [at 3.72 µM],
C=C(C)C(=O)OCCO,-0.138% [at 95.7 µM],
CCCCCCCCCCCCCCOS(=O)(=O)O,0.0187%,
COC(C)OC,-0.09%,
C=CCOC(=O)CCC1CCCCC1,-0.0341%,
O=C1C(O)=C(O)C(=O)C(O)=C1O,-0.0028% [at 46 µM],
Nc1ccc(N)c2c1C(=O)c1ccccc1C2=O,-0.309%,
C=C1C(=C/C=C2\CCC[C@]3(C)[C@@H]([C@H](C)/C=C/[C@@H](O)C4CC4)CC[C@@H]23)C[C@@H](O)C[C@@H]1O,0.131% [at 46 µM],
Cc1cc(C(=O)O)ccc1[N+](=O)[O-],0.0544%,
CCCCOC(=O)CCCCCCCC(=O)OCCCC,0.0154%,
C/C=C/C(=O)CC,-0.0146% [at 18.6 µM],
OCc1cc(C(O)CNCCCCCCOCCCCc2ccccc2)ccc1O (stereo not given),,inactive
CC(C)=CCC/C(C)=C/CC/C(C)=C/CO,0.119%,
CC/C=C\CCOC(=O)CC,-0.0128%,
Nc1ccc(S(=O)(=O)Nc2ccccc2)cc1,-0.021% [at 46 µM],
COC(=O)c1ccc(I)cc1S(=O)(=O)NC(=O)Nc1nc(C)nc(OC)n1,-0.0052%,
CCCCCCCCCCCc1ccccc1,-0.117%,
CC1CCC(=O)C1=O (stereo not given),0.0848% [at 95.7 µM],
COc1cc(Cl)c(OC)cc1N,0.0036%,
CN1C[C@H]2c3ccccc3Oc3ccc(Cl)cc3[C@@H]2C1,-0.179% [at 46 µM],

# From PubChem BioAssay (Tox21)
